# Compound activity (PubChem BioAssay)
# Only a sample is shown.
# FECH block: human FECH heme synthesis enzyme inhibition; purified FECH, Ni-mesoporphyrin absorbance 550 nm; calls only at 10 µM (by protocol); 3.3% of 20,000 active; AID 1671448;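 active = enzyme reaction rate more than 3 SD below the solvent-only control wells on the same plate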;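 also: lower slope than DMSO wells means FECH inhibition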
# * marks the source's active call; other numbers are inactive results; i = inactive.
SMILES,FECH block
CC(C)OC(=O)c1cc2ccsc2n1CC(=O)Nc1cccc(F)c1,i
COc1cccc(C(=O)Nc2ccccc2Sc2c(C)c(C)nc3nc(-c4ccccc4)nn23)c1,i
COc1ccc(C(C)(C)C)cc1S(=O)(=O)N1CCN(c2nc(C)cc(Nc3ccccc3)n2)CC1,i
O=C1CNC(=O)N1Cc1nc(Cc2ccccc2)n[nH]1,i
CC(Cn1ccc2ccccc21)NCc1nc(-c2ccco2)no1 (stereo not given),i
O=C(c1cc(Cn2ccc3ccccc32)[nH]n1)N1CC(N2CCOCC2)C1,i
COc1ccc(OC)c(NC(=O)CN2CCCN(Cc3ccccc3)S2(=O)=O)c1,i
COc1cc(-c2nccn2-c2cccc(-n3cnnn3)c2)cc(OC)c1OC,i
Cc1ccc(S(=O)(=O)NCCn2c(C(F)(F)F)nc3cccnc32)cc1C,i
CCOC(=O)Cn1c(=O)n(-c2ccc(C)c(C)c2)c2nc(-c3ccc(CC)cc3)nc(C(N)=O)c21,i
Cc1ccc(OCc2cc(=O)n3oc(C)cc3n2)c(NC(=O)c2ccc(C(C)(C)C)cc2)c1,i
CC1(C(=O)NC2CCCCC2)Cc2ccccc2C(=O)N1C1CCCCC1 (stereo not given),i
Cc1nc2nc(C)c(NC(=O)Nc3ccccc3Cl)c(=O)n2[nH]1,i
CN1CCC2(CC1)CN(C(=O)c1cnc(-c3ccccc3)nc1)CCN2C,i
Cc1cc(N2CCN(c3ccccc3)CC2)n2nc(-c3cccnc3)nc2n1,i
